An excerpt weighted towards active compounds, which were near 14% of everything screened.
HCMV antiviral: human cytomegalovirus inhibition | HFF cells, HCMV-luciferase reporter, 72 h; stronger effect = lower value | activity change, negative = inhibition, % at 57.5 µM | 410,000 tested, 4.5% active | AID 1259415; in the data active = activity change below about -60%; inconclusive = no clear call, values can overlap the other calls; inactive = above about -39%
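Human foreskin fibroblasts infected with luciferase-reporter HCMV at MOI 1 PFU/cell, compounds at two doses. Luciferase measured 72 h post infection; normalized to buffer-only basal and Salinomycin (10uM) controls.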
HCV inhibitor: blocks hepatitis C virus. Huh7.5.1 HCVcc-Cre infection, luciferase reporter, 44 h. Potency, µM (series often up to 41.8 µM), inactives show at the top dose activity change, negative = inhibition, most hits filed as inhibitors. 340,000 tested, 3.4% active. AID 651820; also: potency is read from the fitted curve at half-maximal effect
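A cell-based infection assay in which seeded cells (1,000 per well) receive test compound after 4 h, are inoculated with HCVcc-Cre at approximately 0.5 moi, and are incubated 44 h before luminescence detection.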
Pf growth 48h: inhibits P. falciparum growth in the first generation, 48 h; P. falciparum luciferase growth in erythrocytes, 48 h; Potency, µM (highest dose often 28.7 µM), without a hit: top-dose activity change, negative = inhibition, usual class: inhibitors; 310,000 tested, 5.9% active; AID 504832; also: potency is read from the fitted curve at half-maximal effect
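Luciferase-expressing P. falciparum in infected erythrocytes (2% hematocrit, 0.1% parasitemia final) in RPMI 1640/0.5% Albumax were exposed to compound for 48 hours at 37 C, 5% CO2; growth read as luminescence.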
Lassa entry inh: Lassa virus entry inhibition | Lassa virus pseudotype entry inhibition, cell reporter | Potency, µM (series often up to 37.9 µM), for the others: at the highest dose activity change, negative = inhibition, most hits filed as inhibitors | 300,000 tested, 1.2% active | AID 540256; calls by dose curve; tested in HEK293 cells; also: potency is read from the fitted curve at half-maximal effect; nearly all actives have a fitted effect of over 50% in size
Pf growth 96h: P. falciparum growth inhibition at 96 hour, primary screen for plastid delayed-death inhibitors | P. falciparum luciferase reporter growth, 96 h | Potency, µM (doses to about 28.7 µM), without a hit: top-dose activity change, negative = inhibition, usual class: inhibitors | 320,000 tested, 6.9% active | AID 504834; also: potency is read from the fitted curve at half-maximal effect
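Two parasite generations (96 h, 37 C, 5% CO2) of compound exposure in infected erythrocytes (0.05% parasitemia, 2% hematocrit). Luciferase-reporter P. falciparum; decreased luminescence indicates inhibited growth, aimed at apicoplast-acting delayed death.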
MARV entry inh: inhibitors of Marburg virus binding or cell entry | Marburg virus pseudotyped entry inhibition, cell reporter | Potency, µM (doses to about 37.8 µM), for the others: at the highest dose activity change, negative = inhibition, hits mostly inhibitors | 300,000 tested, 1.8% active | AID 540276; calls by dose curve; tested in HEK293 cells; also: potency is read from the fitted curve at half-maximal effect
* marks the source's active call; other numbers are inactive results; u = inconclusive; x = not tested or not shown; ! = not confirmed by another sample; [ ] = dose if it differs, or a comment. Unless noted, calls follow the shape of the dose curve; as a rule, active = well fitted inhibition curve with a large enough effect; inconclusive = small, poorly fitted or top-dose-only effect, or another doubt; inactive = no such curve, though single readings can be large or run the other way. % is scaled to controls: 0 for no effect and ±100 for the full control effect.

SMILES	HCMV antiviral	HCV inhibitor	Pf growth 48h	Lassa entry inh	Pf growth 96h	MARV entry inh
Cc1ccc(NC(=O)CCn2nc(-c3ccccc3)c3ccccc3c2=O)c(C)c1	-29.7	x	x	-28.3%[46.1 µM]	x	u
Cc1ccc(NC(=O)Cn2cnc3c(oc4ccccc43)c2=O)cc1Cl	4.4	x	x	-17.9%[46.1 µM]	x	x
O=[N+]([O-])c1cccc(-c2csc(Nc3ccccc3)n2)c1	22.7	1.58µM*	18.7%	u	u	u
COc1ccc(OC)c(-n2c(=S)[nH]c3cc(C(=O)NCCCN4CCCC4=O)ccc3c2=O)c1	66.4	x	5.2%	x	36.6%	x
COc1ccc(S(=O)(=O)N2CCN(C(=O)c3cc(-c4ccc(Br)cc4)n[nH]3)CC2)cc1OC	-72.2*!	u	9.28µM*	10µM*	u	u
O=C(NC1CC1)c1ccc2c(c1)N(Cc1ccc(Cl)cc1)CCS2	u	22.4µM*	u	x	u	x
COc1ccc(/C=N/NC(=O)c2ccco2)cc1Cn1nc(C)cc1C	38.7	2.3%	13.0%	10.2%	-13.3%	-16.4%
COc1ccc(NC(=O)c2c(-c3c(Cl)cccc3Cl)noc2C)cn1	0.6	19.9%	u	4.4%	-6.8%	9.8%
Cc1cc[n+](CC(=O)N2CCCc3ccccc32)cc1	4.7	4.3%	-0.2%	4.9%	-0.9%	u
CC1(C(=O)O)CCCN1C(=O)c1cccc(F)c1 (stereo unspecified)	-14.8	x	x	x	x	x
COc1ccc(-c2cc(C(F)(F)F)nc(SCC(=O)Nc3ccc(C(C)=O)cc3)n2)cc1	-31.3	x	x	-12.7%[46.1 µM]	x	u
Cc1ccc(C(=O)Nc2nc3c(s2)CCCC3)o1	68.7	u	125.9%	u	13.1µM*	u
CCOC(=O)c1cc(S(=O)(=O)N(C)Cc2ccccc2)cn1C	15.6	-16.4%	10.6%	12.6µM*	u	u
O=C(OCc1c(Cl)cccc1Cl)c1ccncc1	-14.2	-4.2%	u	u	11.7µM*	u
CCOC1(OCC)C(c2ccc(N)cc2)C(C#N)(C#N)C1(OCC)OCC (stereo unspecified)	49.5	19.4%	u	-3.0%	u	u
CCOC(=O)c1c(NC(=O)COC(=O)c2nc(Cl)ccc2Cl)sc2c1CCC2	-61.2*	-2.2%	23.7%	12.9%	u	-12.5%
CCn1c(C)c(C(=O)O)c2cc(OC)ccc21	-8.7	-5.5%	-15.4%	-0.2%	u	u
CCCN(CCC)CCNC(=O)c1cn(C)c(=O)c2c1c1ccccc1n2C	45.7	7.4%	22.4%	11.6%[46.1 µM]	-7.9%	u
O=C(N/N=C/c1cc(Br)c(O)c(Br)c1O)c1ccc2c(c1)OCCO2	-81.8*	u	u	u	-14.4%	-28.5%[46.1 µM]
Cc1cccc(NC(=S)Nc2ccc(Oc3ccccc3)cc2)n1	-60.7*	u	-4.2%	-17.8%	9.28µM*	u
CCCCC1CCC(CCCC(C)CCC(=O)O)CC1 (stereo unspecified)	-7.9	x	x	19.6%[46.1 µM]	x	x
CC1CCCN(c2ncnc3c2cnn3-c2ccccc2)C1 (stereo unspecified)	u	-11.5%	84.3%	x	95.8%	x
CCCCn1c(C)c(C(=O)OCC)c2c(CN3CCOCC3)c(O)ccc21	-29.3	25.1µM*	u	u	x	u
CC(=O)c1ccccc1OCC(O)CN1CCN(C(c2ccccc2)c2ccccc2)CC1 (stereo unspecified)	-15.8	10µM*	u	-25.1%	u	u
Cc1ccc[n+](C(C)C(=O)Nc2ccc(C)c([N+](=O)[O-])c2)c1 (stereo unspecified)	59.7	u	u	u	11.7µM*	-2.8%
COCCNc1nc(NCCOc2ccccc2)c2sc(-c3ccccc3)cc2n1	-7.8	x	x	x	x	x
COc1ccc(/C=N\NC(=O)COc2ccc(C(C)(C)C)cc2)cc1Cn1nc(C)cc1C	-9.8	-6.2%	u	2.24µM*	x	u
CC(=O)c1c(C)n(-c2cccc(C)c2)c2ccc(OC(=O)COc3ccccc3)cc12	-62.6*	x	x	-13.3%[46.1 µM]	x	-16.9%[46.1 µM]
O=C(N1CCOCC1)N(Cc1cccs1)C1CCCC1	-27.1	1.0%	-7.1%	11.7%	7.38µM*	-4.5%

From PubChem
